Here are results for 52 compounds from PMC4336329 (PLoS ONE, 2015).

In all, about 310,000 compounds went through this assay and about 14,000 (4.5%) showed an effect of 50% or more. Effects have a minus sign here. What follows is part of a selection rich in strong results, with near analogues and random picks from the rest.
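Further: peak tail current of the secondary pulse compared with the same well before compound.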

Sequence of human ether-à-go-go-related gene (hERG) potassium channel (Q12809 whole entry, looked up): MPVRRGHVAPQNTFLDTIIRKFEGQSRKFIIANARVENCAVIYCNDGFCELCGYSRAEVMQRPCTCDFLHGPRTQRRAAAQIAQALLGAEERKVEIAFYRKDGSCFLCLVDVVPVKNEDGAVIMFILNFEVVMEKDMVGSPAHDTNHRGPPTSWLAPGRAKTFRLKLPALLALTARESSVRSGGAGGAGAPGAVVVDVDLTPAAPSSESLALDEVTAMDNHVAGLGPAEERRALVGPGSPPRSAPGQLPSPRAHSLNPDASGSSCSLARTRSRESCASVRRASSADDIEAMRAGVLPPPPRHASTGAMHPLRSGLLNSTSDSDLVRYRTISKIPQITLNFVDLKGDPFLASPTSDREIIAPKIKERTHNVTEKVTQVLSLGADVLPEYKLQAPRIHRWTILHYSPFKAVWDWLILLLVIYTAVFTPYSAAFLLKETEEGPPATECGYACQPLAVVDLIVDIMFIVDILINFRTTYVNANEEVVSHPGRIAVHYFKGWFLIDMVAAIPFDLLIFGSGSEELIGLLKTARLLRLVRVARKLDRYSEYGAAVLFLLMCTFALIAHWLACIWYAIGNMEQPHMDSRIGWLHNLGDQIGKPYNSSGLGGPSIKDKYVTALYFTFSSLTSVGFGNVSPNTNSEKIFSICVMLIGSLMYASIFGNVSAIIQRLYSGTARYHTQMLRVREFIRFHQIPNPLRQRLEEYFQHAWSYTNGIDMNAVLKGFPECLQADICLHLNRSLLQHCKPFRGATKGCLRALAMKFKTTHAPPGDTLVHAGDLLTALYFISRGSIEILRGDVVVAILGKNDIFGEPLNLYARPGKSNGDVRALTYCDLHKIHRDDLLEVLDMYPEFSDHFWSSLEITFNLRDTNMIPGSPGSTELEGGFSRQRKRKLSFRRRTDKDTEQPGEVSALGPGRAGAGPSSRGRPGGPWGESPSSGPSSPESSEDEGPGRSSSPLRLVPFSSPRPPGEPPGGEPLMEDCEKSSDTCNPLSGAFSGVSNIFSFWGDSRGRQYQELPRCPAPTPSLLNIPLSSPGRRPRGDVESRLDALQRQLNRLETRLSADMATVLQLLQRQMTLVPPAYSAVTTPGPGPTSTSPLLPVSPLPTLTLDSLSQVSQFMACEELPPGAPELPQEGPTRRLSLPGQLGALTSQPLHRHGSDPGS

This test addresses human ether-à-go-go-related gene (hERG) potassium channel (human, UniProt Q12809). Nature of the test: primary screen, population patch clamp on CHO cells stably expressing hERG; higher = less effect of the substance.
In the case of `O=C(COc1ccccc1)Nc1cc(S(=O)(=O)N2CCOCC2)ccc1N1CCCC1`, the “hERG current change (%, negative = inhibition) at 10uM” value is on record as -8.47%.
Then `CCOc1ccccc1NC(=O)Cn1c(=O)c2ccccc2n(CC)c1=O`, with -11.7%.
For the compound `CCn1c(=O)cc(SCC(=O)N2CCN(c3ccccc3F)CC2)c2ccccc21`, the “hERG current change (%, negative = inhibition) at 10uM” value is -21.7%.
As to `CCCOc1ccc(C2c3c(oc4ccccc4c3=O)C(=O)N2CCCN2CCOCC2)cc1` (stereo not shown), the “hERG current change (%, negative = inhibition) at 10uM” value turned out to be -6.76%.
Then `Cc1c(NC(=O)c2ccc(Cl)nc2)cccc1-c1nc2cccnc2s1`, with -48.1%; and `CCCOC(=S)NC(=O)c1sc2ccccc2c1Cl`, with 12.3%; and `Cc1cc(C)nc(N2CCC(C(=O)NCc3ccco3)CC2)n1`, with -1.73%.
Then `Cc1ccc(NC(=O)CSCC(=O)OCc2cc(=O)oc3cc(O)ccc23)c(C)c1`, with -53.2%; and `Cc1ccn2c(Nc3ccc4c(c3)OCO4)c(-c3ccccn3)nc2c1`, with -67.4%.
Then `CCOC(=O)CN1CC23C=CC(O2)C(C(=O)NCCc2ccccc2)C3C1=O` (stereo not shown), with 6.73%; and `Cc1ccc(CN2CCN(/N=C/c3cc(Br)cc(Br)c3O)CC2)cc1`, with 5.09%.
Take `Cc1cc(C)c(S(=O)(=O)NC2CCN(Cc3ccccc3)CC2)c(C)c1.Cl`: the “hERG current change (%, negative = inhibition) at 10uM” value stood at -47.6%.
Then `COc1nc(NC(C)=O)nc(C)c1Br`, with -1.69%; and `Cc1cccc(-n2cc(CNCCN3CCOC3=O)c(-c3cccc(F)c3)n2)c1`, with -16.4%.
As for `CCN(CC)C(=O)c1cc2cc([N+](=O)[O-])ccc2s1`, the “hERG current change (%, negative = inhibition) at 10uM” value is listed as -55.5%.
Consider `Fc1cccc(Cc2noc(CN3CCCCC3CCc3ccccn3)n2)c1` (stereo not shown), for which the “hERG current change (%, negative = inhibition) at 10uM” value was 0.789%.
With `O=c1cc(CO)occ1OCc1c(F)cccc1Cl`, the “hERG current change (%, negative = inhibition) at 10uM” value is listed as 9.21%.
Take `CCSc1nnc(NC(=O)c2cccs2)s1`: the “hERG current change (%, negative = inhibition) at 10uM” value is listed as -8.23%.
To `CCOc1cc(CNCC2CCCN2CC)cc(Cl)c1OC.Cl` (stereo not shown) belongs -18%.
Then `COCCN(C(=O)Nc1ccc(OC)cc1OC)C1CCN(C(C)=O)CC1`, with 7.58%; and `CC1CCCN(CCCNC(=O)c2cc3c(s2)-c2ccccc2OC3)C1` (stereo not shown), with -76.4%; and `COc1ccc(C(=O)Nc2ccc(S(=O)(=O)N3CCCCC3)cc2)cc1OC`, with -9.83%.
Take `Cc1ccc(/C=C/C(=O)NCCCN2CCN(CCCNC(=O)/C=C/c3ccc(C)cc3)CC2)cc1`: the “hERG current change (%, negative = inhibition) at 10uM” value was -0.473%.
Regarding `COc1ccc(F)cc1S(=O)(=O)NCC(c1ccco1)N1CCc2ccccc2C1` (stereo not shown), the “hERG current change (%, negative = inhibition) at 10uM” value is -30.4%.
To `CCN(CC)CCN1C(=O)C(=O)/C(=C(/O)c2ccc(OC(C)C)cc2)C1c1cccs1` (stereo not shown) belongs 0.529%; to `N#Cc1ccccc1Sc1ccccc1C(=O)Nc1ccc2ccccc2c1`, 15.8%; to `COc1ccc(CN2CCN(c3cccc(C)c3C)CC2)cc1OC`, -72%.
To `CSc1ccc(C(C(C(=O)c2cccs2)N2CCOCC2)N2CCOCC2)cc1` (stereo not shown) belongs -3.73%; to `COc1ccc(NC(=S)NCc2ccco2)c(OC)c1`, -2.08%; to `Cc1ccc(OCCn2c(=O)sc3ccccc32)cc1`, 4.98%.
To `NC(=O)c1ccccc1NC(=O)CSc1cn[nH]n1` belongs 13.2%; to `Cc1noc(C)c1COc1ccc(C(=O)OCC(N)=O)cc1`, 18%; to `CCCCCOC(=O)Cn1c(=O)oc2ccccc21`, 0.0173%.
With `CCOc1ccccc1C1CC(=O)Nc2c1c(=O)n(C)c(=O)n2C` (stereo not shown), the “hERG current change (%, negative = inhibition) at 10uM” value is 7.34%.
To `O=C(/C=C/c1cccc([N+](=O)[O-])c1)NCCSCc1ccco1` belongs -29.5%; to `O=C(Cc1cccs1)NCCN1CCOCC1`, 3.99%; to `C=CCN1C(=O)/C(=C\C=C2\N(C)c3ccccc3C2(C)C)SC1=S`, 10.7%.
For the compound `O=C(CNC(=O)c1ccc(Cl)cc1)c1ccc(Cl)cc1`, the “hERG current change (%, negative = inhibition) at 10uM” value is on record as 7.28%.
For `CN1CCN(c2ccc([N+](=O)[O-])cc2NC(=O)c2ccco2)CC1`, the “hERG current change (%, negative = inhibition) at 10uM” value is on record as -66.9%.
Turning to `CC1(C)C=Cc2cc3ccc(=O)oc3cc2O1`, the “hERG current change (%, negative = inhibition) at 10uM” value is on record as 3.51%.
To `O=C(NC1CCCCC1)c1ccc(S(=O)(=O)N2CCOCC2)cc1` belongs -2.69%.
Take `Cl.O=C(NC(=S)NC1CCN(Cc2ccccc2)CC1)c1ccc(F)cc1`: the “hERG current change (%, negative = inhibition) at 10uM” value is -72.3%.
To `COc1ccc(-c2cnn3c4c(c(C)nc23)CCN4C2CCCC2)cc1OC` belongs 2.7%; to `Clc1ccc(/C=N/c2c(-c3ccc(Cl)cc3)nc3n2CCS3)cc1`, 1.1%.
Take `CCN1CCN(C(c2cccnc2)c2cc(Cl)c3cccnc3c2O)CC1` (stereo not shown): the “hERG current change (%, negative = inhibition) at 10uM” value was -72.4%.
Then `O=C(NCCc1ccc(Cl)cc1)C1CCN(S(=O)(=O)c2cccs2)CC1`, with -71.2%; and `C/C(=C\c1ccccc1)CN1CCC(C(=O)N2CCCCC2)CC1.O=C(O)C(=O)O`, with -47.5%; and `COCc1c(C#N)c(NCCc2ccc(F)cc2)nc(C)c1[N+](=O)[O-]`, with 1.39%.
Then `Cc1ccc(OC(=O)CCc2c(C)nc3ncnn3c2C)cc1`, with -8.47%.
As to `CCCc1[nH]nc2c1C1(C(=O)N(CC)c3ccccc31)C(C#N)=C(N)O2` (stereo not shown), the “hERG current change (%, negative = inhibition) at 10uM” value was -6.38%.
Take `COc1ccccc1-c1ccc(SCC(=O)NC2CCCC2)nn1`: the “hERG current change (%, negative = inhibition) at 10uM” value is -24.5%.
Then `COc1ccc(Cc2nc3ccc(C(=O)N(C)C(C)c4ccon4)cc3o2)cc1` (stereo not shown), with -3.64%.
